Source: PubChem BioAssay (The Scripps Research Institute Molecular Screening Center)
ZTA DNA inh – ZTA (EBV) inhibition in EBNA-1 counter-screen. P03206. ZTA-DNA binding, fluorescence polarization. inhibition, % at 11 µM. 320,000 compounds, 0.15% hits. AID 2234; in the data active means inhibition above about 33%
PAFAH1B3 FP inh – inhibitors of human PAFAH1B3. AID 492972. inhibition, % at 3.39 µM. 340,000 compounds, 0.28% hits. Q15102. recombinant PAFAH1B3, FP-rhodamine probe, fluorescence polarization;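 active means inhibition above the screen-wide average of all tested compounds plus 3 SD, cut at about 25% in these data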;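 further: 0% = enzyme with DMSO only and 100% = wells lacking PAFAH1B3 protein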
Target sequence (Q15102 whole entry, looked up): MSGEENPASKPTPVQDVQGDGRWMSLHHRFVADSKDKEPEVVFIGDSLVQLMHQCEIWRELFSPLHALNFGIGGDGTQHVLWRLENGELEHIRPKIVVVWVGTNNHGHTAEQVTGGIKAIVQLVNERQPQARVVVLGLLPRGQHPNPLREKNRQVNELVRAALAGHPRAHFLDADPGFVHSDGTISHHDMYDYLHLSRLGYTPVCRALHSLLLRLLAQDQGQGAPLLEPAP
PAFAH2 FP inh – PAFAH2 (human) inhibition; Q99487; recombinant PAFAH2, FP-rhodamine activity probe, fluorescence polarization; inhibition, % at 3.39 µM; 340,000 compounds, 0.99% hits;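 active means inhibition above the mean over all tested compounds plus 3 SD, cut at about 30% in these data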;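 further: inhibitors block probe labeling of enzyme so polarization drops; 0% = enzyme with DMSO and 100% = wells lacking PAFAH2 protein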
EBNA-1 inh – blocks EBNA-1 binding to DNA | 300,000 compounds, 0.34% hits | EBNA-1 DNA binding, fluorescence polarization | inhibition, % at 14.8 µM; in the data active means inhibition above about 28%
pPAFAH FP inh – pPAFAH (human) enzyme inhibition. Q13093. recombinant pPAFAH, FP-rhodamine probe fluorescence polarization. inhibition, % at 3.39 µM. 330,000 compounds, 1.5% hits;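 active means inhibition above the mean inhibition across the screen plus 3 SD, cut at about 25% in these data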;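 further: inhibitors block binding of the rhodamine activity-based probe so polarization drops; 0% = enzyme with DMSO and 100% = wells lacking pPAFAH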
PAFAH1B2 inh – inhibitors of human PAFAH1B2. P68402. recombinant PAFAH1B2, FP-rhodamine activity probe, fluorescence polarization. inhibition, % at 3.39 µM. 340,000 compounds, 1.2% hits;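 active means inhibition above the mean of all tested compounds plus 3 SD, cut at about 24% in these data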;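 further: 0% = enzyme with DMSO and 100% = wells lacking PAFAH1B2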
Target sequence (P68402 whole entry, looked up): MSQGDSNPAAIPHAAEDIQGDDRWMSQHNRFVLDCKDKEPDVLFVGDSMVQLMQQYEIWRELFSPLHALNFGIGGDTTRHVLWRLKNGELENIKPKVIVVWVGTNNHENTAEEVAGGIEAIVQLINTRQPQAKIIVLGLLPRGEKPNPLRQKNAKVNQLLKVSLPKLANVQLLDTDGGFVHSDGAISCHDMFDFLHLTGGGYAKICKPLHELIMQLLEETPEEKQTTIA
pPAFAH confirm – pPAFAH (human) inhibition, confirmed; shares compounds with pPAFAH FP inh; recombinant pPAFAH, FP-Rh probe fluorescence polarization; inhibition, % at 3.39 µM; 2,300 compounds, 72% hits; AID 463230;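 active means mean inhibition of the triplicate above the hit cutoff set for the earlier primary screen, cut at about 25% in these data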;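 further: 0% = enzyme with DMSO and 100% = wells lacking pPAFAH enzyme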
Active calls of the source: *; / = no result shown. Shown are actives, neighbours in structure and some others; about 2.9% of the full set was active somewhere.

SMILES | ZTA DNA inh | PAFAH1B3 FP inh | PAFAH2 FP inh | EBNA-1 inh | pPAFAH FP inh | PAFAH1B2 inh | pPAFAH confirm
CCOC(=O)Cc1csc(SCC(=O)Nc2sc3c(c2C(N)=O)CCC3)n1 | 9 | 20 | 19 | 1 | 37* | 7 | 19
Cn1c2ccccc2c2cc(/C=N/NC(=O)c3cc(O)ccc3O)ccc21 | 2 | 59* | 24 | -2 | 57* | 30* | 28*
Nc1ccc(O)c2c1C(=O)c1ccccc1C2=O | 37* | 44* | 82* | 13 | 83* | 55* | 46*
Cc1noc(C)c1COC(=O)c1ccccc1NC(=O)c1ccco1 | -16 | 5 | -1 | -4 | 5 | 5 | /
Cc1ccc(NC(=O)Cn2nc(-c3ccccc3)nc2-c2ccccc2)c(C)c1 | 4 | -5 | 9 | 11 | 1 | 0 | /
CCCCCC(=O)Nc1ccc(C2C(=O)c3ccccc3C2=O)cc1 | 10 | 3 | 3 | -1 | -1 | 8 | /
CSc1ncccc1C(=O)OCC(=O)NC(C)CCc1ccccc1 (centres undefined) | / | 4 | 19 | / | 5 | 0 | /
O=C(c1ccc(Cn2c(=S)[nH]c3ccccc3c2=O)cc1)N1CCN(c2ccccn2)CC1 | 6 | -2 | -3 | -1 | -1 | -4 | /
COc1ccc(C2N(c3ccccc3)CCN2c2ccccc2)cc1O | 4 | 2 | 14 | -12 | -7 | 3 | /
CCN1C[C@@H]2[C@@H]3C(=O)N(Cc4ccccc4)C(=O)[C@@H]3[C@](CC)(C(=O)OC)N2C1=NC | / | 5 | 2 | / | 3 | 3 | /
Cc1cccc(C)c1NC(=O)CSc1nc(C2CC2)nc2ccccc12 | 13 | -2 | 6 | -9 | -3 | 0 | /
Cc1[nH]c2ccccc2c1/C=N/NC(=O)c1cccc(S(=O)(=O)Nc2cccc(C(F)(F)F)c2)c1 | -2 | 43* | 12 | -13 | 40* | 35* | 40*
CNc1ccc(/C=C(\CCC(=O)O)c2nc3ccccc3s2)cc1[N+](=O)[O-] | -24 | -2 | 15 | -5 | 49* | 96* | 38*
COc1cc(C(=O)NCCC(=O)NC2CCCCC2)cc(OC)c1OC | 2 | 0 | 13 | -2 | 47* | 2 | 3
CCOC(=O)c1c(NC(=O)/C=C/C(=O)O)sc(C)c1-c1ccc(Cl)cc1 | 25 | 2 | -3 | 3 | 44* | 2 | 40*
CC(C)On1c(SCC(=O)N(C)C)nc2ccccc2c1=O | -6 | / | / | 0 | -6 | / | /
CNc1ccc(Br)cc(C(=O)/C=C/c2cccc(OC)c2OC)c1=O | 9 | 6 | 13 | 5 | 20 | 5 | /
Cc1cccc(NC(=O)CCN2CCCC(C)C2)c1 (centres undefined) | -5 | 7 | 2 | 2 | 3 | 3 | /
COc1cccc2cc(C(=O)CS(=O)(=O)c3ccc(C(C)(C)C)cc3)c(=O)oc12 | -17 | 4 | 15 | -7 | 52* | 42* | 35*
C[C@H]1CN([C@@H](C)CO)C(=O)Cc2cc(NS(=O)(=O)c3ccc(Cl)cc3)ccc2O[C@@H]1CN(C)C(=O)Nc1cccc2ccccc12 | / | 13 | 16 | / | 49* | 12 | 54*
CCc1ccc(NC(=O)CCn2ccnc2C)cc1 | 6 | -3 | 6 | 10 | 3 | 8 | /
Oc1ccc(-c2nc(-c3ccc(O)c(O)c3)cs2)cc1 | 11 | -4 | 0 | 5 | 49* | 0 | 38*
COc1ccc(N2CCN(C(=O)COC(=O)c3cccc(S(=O)(=O)Nc4cccc(C)c4)c3)CC2)cc1 | -4 | 2 | 3 | -14 | 40* | -4 | 44*
COc1cccc(N2C(=O)CC(Nc3ccc(N4CCOCC4)cc3)C2=O)c1 (centres undefined) | 4 | 5 | 33* | -1 | 39* | 6 | 0
COc1ccc(S(=O)(=O)N(n2c(C)nnc2-n2nc(C)cc2C)S(=O)(=O)c2ccc(OC)cc2)cc1 | 3 | -2 | 0 | 4 | 3 | -3 | /
SMILES | ZTA DNA inh | PAFAH1B3 FP inh | PAFAH2 FP inh | EBNA-1 inh | pPAFAH FP inh | PAFAH1B2 inh | pPAFAH confirm
O=C1CC(Nc2ccc(N3CCOCC3)cc2)C(=O)N1c1cccc(C(F)(F)F)c1 (centres undefined) | 5 | 4 | 12 | 7 | 46* | 3 | 6
Cc1ccc(S(=O)(=O)N2CCN(CC(=O)NC3CCCc4ccccc43)CC2)cc1C (centres undefined) | 7 | 2 | 9 | 5 | 2 | 4 | /
Cc1cc(C)c(-n2c(O)c(C=NCCN3CCOCC3)c(=O)[nH]c2=O)c(C)c1 | -7 | 3 | -3 | 2 | 3 | 5 | /
COc1ccccc1NC(=O)COC(=O)C12CC3CC(CC(Cl)(C3)C1)C2 | -7 | 4 | 1 | 6 | -4 | 24 | /
COc1ccc(-n2cccc2/C=C2\C(=N)N3N=C(c4ccco4)SC3=NC2=O)cc1 | 2 | -7 | 27 | 6 | 47* | 0 | 63*
CCn1cc(CNC(=S)Nc2cccc3ccccc23)cn1 | 1 | 3 | 3 | -9 | 1 | 1 | /
Cc1cc(O)c2c(c1O)C(=O)[C@]13C(=C2O)C(=O)[C@@H]2[C@@H](O)[C@H]1[C@@H]1[C@H](O)[C@H]3C(=O)C3=C(O)c4c(O)cc(C)c(O)c4C(=O)[C@]312 | / | 37* | 43* | / | 54* | 22 | 23
COc1ccc(-c2nc(-c3ccccc3)[nH]c(=O)c2C#N)cc1 | 8 | -6 | 4 | -5 | 52* | -6 | 0
Cc1cccc(NC(=O)c2ccc(NS(=O)(=O)c3cccc4cccnc34)cc2)c1 | / | 4 | -10 | / | / | -4 | /
O=C(CN1CCN(S(=O)(=O)c2ccc(Cl)cc2)CC1)N1CCCC1 | / | 9 | -5 | / | / | 20 | /
NC1=NC(=O)/C(=C/c2cc(Br)c(O)c(Br)c2)S1 | -3 | 34* | 10 | -21 | 48* | -3 | 42*
COC(=O)c1cnc(SCc2ccc(Cl)cc2)n1C | 3 | 3 | 4 | -7 | 2 | 3 | /
CCc1ccc(NC(=O)Nc2ccc3c(c2)N(C)C(=O)CS3)cc1 | 10 | 5 | -2 | 9 | 37* | 0 | 24
COc1ccc(CNC(=O)C(C)Cc2ccccc2)cc1O (centres undefined) | 7 | -3 | 1 | -3 | -1 | 2 | /
Cc1ccc(C(=O)c2sc(Nc3ccccc3)c(C#N)c2N)cc1 | 3 | -3 | 7 | 4 | 24 | 6 | /
O=c1c(O)c(-c2cc(O)c(O)c(O)c2)oc2cc(O)cc(O)c12 | -5 | 41* | 9 | 7 | 66* | 32* | 81*
S=c1[nH]nc(-c2cc3c(s2)-c2ccccc2CC3)o1 | 8 | 7 | 21 | -5 | 38* | 7 | 62*
Cc1cc(C)cc(OCC(=O)Nc2ccc(N3CCCC3)cc2)c1 | 12 | 3 | 8 | -12 | 36* | -2 | 30*
CCNC(=O)c1ccc2c(c1)C1C3CCC(C3)C1C(c1ccccc1)N2 (centres undefined) | -5 | 8 | -4 | -5 | 4 | 1 | /
OCCC1CN(Cc2ccon2)CCN1Cc1ccc(F)c(F)c1 (centres undefined) | -10 | 3 | -2 | 8 | 3 | 4 | /
CCOc1ccc2cc(C#N)c(SCC(=O)N3CCOCC3)nc2c1 | -16 | 7 | 1 | 7 | 82* | 0 | 6
CCCCNC(=O)c1ccc2nc(-c3ccco3)c(-c3ccco3)nc2c1 | 3 | 20 | 29 | 3 | 61* | 17 | 23
